Some of the results follow. Inconclusive results are not listed. The source made the active and inactive calls.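 How the source made its calls: active means compounds whose IC50 for blocking JMJD2E demethylation is below 100 µM; inconclusive means dose dependent effect but IC50 above 100 µM; inactive means the rest.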

In the assay the target is Lysine-specific demethylase 4E (Homo sapiens) (UniProt B2RXH2). In words: MALDI-TOF-MS Assay for Inhibitors of Human Jumonji Domain Containing 2E (JMJD2E). Conditions: recombinant JMJD2E demethylation. From the text: The fine interplay among methylation states of several lysine residues on the tails of histone proteins is a major determinant of the transcriptional state of the associated DNA coding regions and is commonly referred to as the histone code. Histone lysine demethylases catalyze the removal of methyl groups from methylated lysine sidechains on histones H3 and H4, thus antagonizing the reactions catalyzed by histone lysine methyltransferases. […] In search for novel inhibitors of JMJD2E demethylase, a member of the largest set of histone demethylases belonging to the Fe(II) and 2-oxoglutarate oxygenase (2OG) superfamily, we performed a quantitative high-throughput screen (Inglese 2006). See AID 2147 for details on the primary screen. […]
Lysine-specific demethylase 4E (Homo sapiens), sequence (B2RXH2 1-337 limits assumed): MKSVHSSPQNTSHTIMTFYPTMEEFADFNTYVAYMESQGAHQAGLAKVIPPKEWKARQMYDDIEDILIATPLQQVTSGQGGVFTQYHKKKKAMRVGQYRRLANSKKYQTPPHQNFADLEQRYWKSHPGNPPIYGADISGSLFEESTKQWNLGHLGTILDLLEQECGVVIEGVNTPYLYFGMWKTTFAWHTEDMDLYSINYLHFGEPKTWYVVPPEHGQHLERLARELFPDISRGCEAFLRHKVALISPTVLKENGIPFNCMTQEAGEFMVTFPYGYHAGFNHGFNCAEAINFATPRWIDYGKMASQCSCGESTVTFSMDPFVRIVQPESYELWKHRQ
For the MS assays, JMJD2E (2 uM), FAS (10 uM) and SA (100 uM) in HEPES buffer, 50 mM, pH 7.5, were incubated with inhibitor (stock solutions in DMSO, final in-assay concentration varied, but final DMSO concentration was 5% of assay mix) for 15 min at room temperature. […] The relative intensities of different methylation states observed in the mass spectra were then used to calculate percentage demethylation, and IC50s were calculated from the variation in percentage demethylation at different inhibitor concentrations.
For the molecule `Oc1ccc(/C=C/c2c(F)cccc2F)c2cccnc12`, the Potency is 89.6 µM (active). `Nc1ccc(Nc2cc(O)c3ncccc3c2)cc1`: the Potency is 20.2 µM (active).

Values taken from PubChem BioAssay AID2688 (National Center for Advancing Translational Sciences (NCATS), 2010).
